GDH-TPI counter: inhibits GDH-TPI coupling enzymes, artifact for Mtb FBA screen. GDH-TPI coupled enzyme counterscreen, NADH absorbance. actives 1.2% (n = 360,000). inhibition, % at 4.8 µM. AID 588335; in the data active = inhibition above about 30%
Bead autofluor: counter-screen for toxin protease inhibitors: compound fluorescence; compound autofluorescence counterscreen, microsphere flow cytometry; active compounds read high; fluorescence intensity (concentration not given with the values); actives 3.1% (n = 360,000); AID 624483; in the data active = fluorescence intensity above about 16000; inconclusive = no clear call, values can overlap the other calls
BoNT-F LC inh: inhibitors of Botulinum neurotoxin F light chain protease; actives 0.22% (n = 360,000); Multiplex microsphere protease cleavage assay, flow cytometry; inhibition, % at 10 µM; in the data active = inhibition above about 35%, passing the limit was not always enough; inconclusive = no clear call, values can overlap the other calls
BoNT-A LC inh2: blocks Botulinum neurotoxin A light chain protease | actives 0.17% (n = 360,000) | inhibition, % at 10 µM | multiplex microsphere protease substrate cleavage, flow cytometry | AID 588499
FBA Mtb inh: inhibitors of M. tuberculosis fructose-bisphosphate aldolase. actives 2.3% (n = 360,000). inhibition, % at 1 µM. purified M. tuberculosis FBA, fluorescence read-out; in the data active = inhibition above about 27%
Anthrax LF inh2: blocks Bacillus anthracis lethal factor protease. inhibition, % at 10 µM. actives 0.12% (n = 360,000). P15917. multiplex microsphere protease cleavage assay, LF
A number is an active result; i = inactive; ? = inconclusive; nt = not tested or not shown; + = active, no number. An excerpt weighted towards active compounds, which were near 6.6% of everything screened. Rule as the data show it, unless noted: active = inhibition above about 30%; inconclusive = no clear call, values can overlap the other calls; inactive = below that.

SMILES	GDH-TPI counter	Bead autofluor	BoNT-F LC inh	BoNT-A LC inh2	FBA Mtb inh	Anthrax LF inh2
CN(CCOc1ccc(Cl)cc1)C(=O)c1cccc(S(=O)(=O)N2CCN(c3ccccc3)CC2)c1	i	i	i	i	i	i
CCOC(=O)[C@@H]1[C@H]2COc3ccccc3[C@@H]2N2C(=O)N(c3ccc(C(F)(F)F)cc3)C(=O)[C@]12C	i	i	i	i	i	i
COc1cc(NC(=O)C(F)(F)F)cc(OC)c1	i	16433	i	i	i	i
O=[N+]([O-])c1cccc(COc2ccccc2CN2CCCC2)c1	i	i	i	i	i	i
O=C(COc1ccccc1)Nc1cccc(-c2cn3cccnc3n2)c1	i	i	i	i	+	i
COc1cc(C(=O)Nc2cc(-c3ccccc3)[nH]n2)cc(OC)c1OC	i	20197	i	?	i	i
N=c1c(C(=O)NCC2CCCO2)cc2c(=O)n3ccccc3nc2n1C1CCCCC1 (stereo unspecified)	i	i	i	i	+	i
O=C(O)CCc1ccc(-c2ccc(Br)cc2)o1	i	23745	i	?	i	i
CCC(C)(C)NC(=O)CN(CCc1cccc(C)c1)C(=O)c1csnn1	i	i	i	i	i	i
O=C(NC1CCCC1)C(c1ccccc1)N(C(=O)c1csnn1)c1ccccc1F (stereo unspecified)	i	i	i	i	i	i
Cc1cccc2nc(=S)n(C(=O)c3ccco3)n12	i	i	i	i	i	i
CC1CC(C)CN(C(=O)COC(=O)c2nccnc2N)C1 (stereo unspecified)	i	i	i	i	180.4	i
O=C(Cn1c(=O)c2c(ncn2Cc2ccccc2)n(Cc2ccccc2)c1=O)NC1CC1	i	19673	i	i	i	i
CN(C)S(=O)(=O)c1ccc2nc(NC(=O)c3cccnc3)sc2c1	36.1	i	i	i	i	i
O=C(O)C1CC=CCC1C(=O)NC1CCCCC1 (stereo unspecified)	i	i	i	i	i	i
Cc1ccc(C(c2nnnn2C(C)(C)C)N2CCC(C)CC2)cc1 (stereo unspecified)	i	20278	i	i	i	i
COC(CNC(=O)c1ccc2c(c1)nc(C)n2-c1ccc(F)c(F)c1)OC	i	22581	i	i	i	i
CON(C)C(=O)Nc1ccc(Cl)cc1	i	16992	i	i	i	i
Cc1nc(-c2ccccc2)sc1C(=O)O	i	i	i	i	i	i
O=C(Nc1nc2ccc(F)cc2s1)c1cccs1	40.2	i	i	i	i	i
O=C(COC(=O)/C=C/c1ccc([N+](=O)[O-])cc1)Nc1ccc2[nH]c(=O)[nH]c2c1	i	i	i	i	i	i
C=CCc1cc(/C=C2/NC(=O)N(CC(=O)OC)C2=O)cc(OC)c1O	32.1	i	i	i	i	i
COc1ccc(C(=O)CSc2nc3[nH]ncc3c(=O)[nH]2)cc1	i	i	i	i	i	i
CC(=O)c1c(C)[nH]c(C(=O)OC(C)C(=O)NC2CCCCC2)c1C (stereo unspecified)	i	i	i	i	i	i
CC(C)N=Cc1c(O)[nH]c2ccccc12	i	21450	i	i	i	i
SMILES	GDH-TPI counter	Bead autofluor	BoNT-F LC inh	BoNT-A LC inh2	FBA Mtb inh	Anthrax LF inh2
O=C(N/N=C/c1ccc([N+](=O)[O-])o1)c1cc(-c2ccc(-c3ccccc3)cc2)nc2ccccc12	i	i	i	i	i	i
COCCN(C(=O)CSc1nnc(C)n1-c1ccc(C)cc1)c1c(N)n(Cc2ccccc2)c(=O)[nH]c1=O	i	17749	i	i	i	i
Cc1ccc(CNS(=O)(=O)c2ccc(-n3cnnn3)c(C)c2)cc1	i	i	i	i	i	i
Cc1cc(NC(=O)c2cc(-c3ccc(C)c(C)c3)nc3ccccc23)no1	i	i	i	i	i	i
COCCn1cnc2c(c1=O)c1nc3ccccc3nc1n2/N=C/c1ccc(OC)c(OC)c1	i	i	?	?	i	i
O=C(NCCCN1CCOCC1)c1c(O)c2ccccc2[nH]c1=O	i	i	i	i	i	i
N#Cc1nc(-c2ccc(Cl)cc2)oc1NCC1CCCO1 (stereo unspecified)	i	i	i	i	153.9	i
CCc1ccc(Nc2ncc3c(n2)CC(c2ccc(OC)cc2)CC3=O)cc1 (stereo unspecified)	i	i	i	i	i	i
CC1CC(C)CN(c2nc3c(c(=O)n(C)c(=O)n3C)n2CCSc2nc3ccccc3o2)C1 (stereo unspecified)	i	i	i	i	i	i
CC(C)(C)C(=O)CSc1nc(N)cc(=O)[nH]1	35	i	i	i	i	i

Compound activity deposited in PubChem by several laboratories.
